# Rows were chosen to be rich in hits. Some 1.2% of all compounds tested hit in one or more screens of this group.
# Apoferritin bind: qHTS Assay for Identification of Novel General Anesthetics; Ferritin light chain (Equus caballus), P02791; apoferritin/1-aminoanthracene competitive binding, fluorescence; Potency, µM (doses to about 77.5 µM), without a hit: at the top dose activity change, negative = displacement, hits mostly inhibitors; actives 0.074% (n = 350,000); also: potency is read from the fitted curve at half-maximal effect; % is scaled to controls: 0 for no effect and ±100 for the full control effect; nearly all actives have a fitted effect of over 20% in size
# Target sequence (P02791 2-175 limits assumed): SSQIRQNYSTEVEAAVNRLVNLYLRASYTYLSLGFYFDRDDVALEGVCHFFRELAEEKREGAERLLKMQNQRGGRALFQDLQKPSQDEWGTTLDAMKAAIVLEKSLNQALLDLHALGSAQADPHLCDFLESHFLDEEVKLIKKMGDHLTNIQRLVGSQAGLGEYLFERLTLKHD
#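 10 uM apoferritin + 50% sat. 1-AMA, PBS; cpd 10 min RT; Ex380/Em535 endpoint; normalized to free probe vs complex; 4-param Hill fit; propofol titration as pos. ctrl.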
# TSHR antag: Antagonists of the Thyroid Stimulating Hormone Receptor: HTS campaign | actives 0.2% (n = 330,000) | AID 504810, 2011 | TSHR-expressing cells, TSH-stimulated cAMP HTRF, 2 h; hits give low values | activity change, negative = inhibition, % at 11.5 µM | Thyrotropin receptor (Homo sapiens), P16473;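 active = activity change below a set negative limit, meaning inhibition stronger than a set level, cut at about -70% in these data; inconclusive = activity change between two set negative limits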; also: % is scaled to controls: 0 for no effect and ±100 for the full control effect
#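 Inhibition of cAMP made by TSHR-expressing cells under TSH stimulation (4nM final, EC80; 2 h, 37 deg C) is quantified with a one-step lysis HTRF kit, anti-cAMP cryptate versus cAMP-d2.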
# PTAP TSG101 blk: qHTS Assay for Iinhibitors of HIV-1 Budding by Blocking the Interaction of PTAP/TSG101. AID 493005, 2010. Fluorescence polarization, FITC-PTAP peptide / Tsg101 binding. Potency, µM (titrated, usually from 115 µM), for inactives: at the top dose activity change, negative = inhibition, most hits filed as inhibitors. 340,000 tested, under 10 active. Tumor susceptibility gene 101 protein (Homo sapiens), Q99816; active = well fitted inhibition curve with a large enough effect in the main read-out, with a control signal flat, not every such curve was filed as active; inconclusive = small, poorly fitted or top-dose-only effect, or effect the other way, or a change in a side signal; inactive = no such curve, though single readings can be large or run the other way; also: potency is read from the fitted curve at half-maximal effect; % of control where 0% means no effect
# Target sequence (Q99816 whole entry, looked up): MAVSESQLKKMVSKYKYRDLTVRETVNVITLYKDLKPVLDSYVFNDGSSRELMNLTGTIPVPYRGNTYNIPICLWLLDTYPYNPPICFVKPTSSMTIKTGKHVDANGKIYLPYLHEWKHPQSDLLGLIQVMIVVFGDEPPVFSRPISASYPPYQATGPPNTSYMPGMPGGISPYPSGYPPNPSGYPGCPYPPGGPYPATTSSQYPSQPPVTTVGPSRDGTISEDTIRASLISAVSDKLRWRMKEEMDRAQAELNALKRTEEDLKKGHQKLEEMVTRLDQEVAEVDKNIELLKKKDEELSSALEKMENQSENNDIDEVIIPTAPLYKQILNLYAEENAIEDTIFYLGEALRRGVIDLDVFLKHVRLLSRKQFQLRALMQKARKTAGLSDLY
#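 FP read-out: FITC-PTAP peptide, 50 nM final, binding Tsg101 binding domain, 10 uM final; 20 min, r.t.; 10 mM HEPES pH 7.5, 0.15 M NaCl, 0.01% Tween 20, 3 mM EDTA, 0.1 mM TCEP.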
# BRCA1 expr act: qHTS Assay to Identify Small Molecule Activators of BRCA1 Expression. actives 1.1% (n = 380,000). AID 624202, 2012. MCF7-BRCA1-FFLuc reporter, luminescence, 48 h; response scale: scaled: vehicle 0%, 10 µM genistein 100%. Potency, µM (series often up to 46.1 µM), without a hit: at the top dose activation, usual class: activators; also: potency is read from the fitted curve at half-maximal effect; nearly all actives have a fitted effect of over 80% in size
#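 Quantitative HTS in MCF7 cells stably reporting BRCA1 expression via firefly luciferase. Compound treatment lasts 48 h at 37 °C in phenol-red free MEM. Activation is expressed relative to genistein at 10 microM and DMSO.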
# ASM inhibitor: Inhibitors of Secretory Acid Sphingomyelinase (S-ASM): qHTS; Sphingomyelin phosphodiesterase (Homo sapiens), P17405; placental ASM, HMU-PC fluorogenic substrate, 60 min; actives 0.006% (n = 340,000); Potency, µM (top dose mostly 57.5 µM), without a hit: top-dose activity change, negative = inhibition, most hits filed as inhibitors; AID 504937, 2011; also: potency is read from the fitted curve at half-maximal effect
#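 Fluorescence read-out (Ex 386 nm, Em 447 nm) after stopping the reaction at pH 10. Enzyme: ASM from human placenta; substrate HMU-PC0, 9 uM final; 60 min, 37 °C. Compound preincubation 10 min, ambient temperature.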
# * = called active by the depositor; i = inactive; ? = inconclusive; . = no result shown; [ ] = another dose, or the depositor's remark. Unless noted, calls follow the shape of the dose curve; as a rule, active = well fitted curve in the direction sought with a large enough effect; inconclusive = small, poorly fitted or top-dose-only effect, or another doubt; inactive = no such curve, though single readings can be large; an effect the other way counts as inactive or inconclusive.
SMILES,Apoferritin bind,TSHR antag,PTAP TSG101 blk,BRCA1 expr act,ASM inhibitor
CCc1ccc(-c2csc(NC(=O)Oc3ccccc3)n2)cc1,?,2,-1%,7.9µM*,0%
Cc1nc(Nc2ccccc2C(F)(F)F)sc1C(=O)N(C)C,-22%,11,-5%,10µM*,4%
Cc1nc2ccc(C(=O)OCc3ccccc3Br)cc2nc1C,-13%,-13,-10%,7.1µM*,-6%
O=C(Nc1cc(Cl)cc(Cl)c1)c1cnn2c1NC(=C1CC1)C=C2C(F)F,.,.,.,-14%,.
Cc1cc(NC(=O)CC2CCCC2)ccc1Br,?,-3,-6%,8.9µM*,-4%
O=C1CCCC=C1[C@H](O)CCCCBr,-3%[15.3 µM],.,.,.,.
CCNC(=S)N/N=C/c1cccc(C)c1,-6%,3,0%,10µM*,0%
CCn1c(SC(C)C(=O)Nc2ccc(C)cc2)nnc1-c1ccccc1 (stereo not given),.,.,.,19%,.
COC(=O)c1cccc(NC(=O)CCc2ccccc2)c1,-12%,12,-2%,7.9µM*,3%
Cc1ccc(S(=O)(=O)N2CCN(c3nc(-c4cccs4)nc4nc[nH]c34)CC2)cc1,.,.,.,2%,.
CC(C)c1ccc(OCC(=O)Nc2ccc(OC(F)(F)F)cc2)cc1,-8%,-11,-3%,-17%,4%
CN(C)S(=O)(=O)c1cccc(-c2nn(-c3ccccc3)cc2/C=C2\SC(=S)NC2=O)c1,2%,-74*,0%,-81%,-1%
O=C(NNC(=O)c1ccccc1F)c1cccs1,56%,13,3%,5.6µM*,2%
Cc1cc2nc(N)sc2cc1[N+](=O)[O-],?,-6,-4%,13µM*,-7%
CSc1nc2ccc(NC(=O)c3cccs3)cc2s1,.,-5,0%,4.5µM*,-1%
CC(C)ON([C@@H](C(=O)NO)C(C)C)S(=O)(=O)c1ccc(-c2ccccc2)cc1,.,-9,.,.,.
Cn1c(C(=O)O)cc2c(=O)n3ccccc3nc21,233%,-2,-8%,2%,i
O=C(NCc1cccs1)c1cc(-c2cccs2)on1,-12%,13,.,68%,4%
COc1cc(/C=N\NC(C)=O)ccc1OC/C=C/c1ccccc1,-7%,-1,2%,4%,-2%
CCN(CC)c1ccc(/C=C/c2ccc3ccccc3n2)cc1,.,.,.,-71%,.
CC(C)c1ccc(NC(=O)COc2ccccn2)cc1,-8%,3,-1%,4µM*,1%
CC1CCCN(C(=O)CSc2nnc(-c3cccs3)o2)C1 (stereo not given),-6%,-1,-8%,103%,2%
Cc1cc(C)n(-c2nnc(NC34CC5CC(CC(C5)C3)C4)nn2)n1,?,-3,-9%,2.5µM*,-6%
COc1ccc(C(=O)NCCn2cc(SCC(=O)Nc3nnc(C)s3)c3ccccc32)cc1,.,.,-5%,13µM*,-4%
O=C(CSc1nnc(-c2ccccc2)o1)N1CCCCC1,-2%,1,-1%,3.2µM*,2%
SMILES,Apoferritin bind,TSHR antag,PTAP TSG101 blk,BRCA1 expr act,ASM inhibitor
O=C(Nc1nc(-c2ccccc2)cs1)C1CCCN(S(=O)(=O)c2ccccc2)C1 (stereo not given),12%,-75*,-4%,-76%,-4%
C[C@@H]1C(=O)O[C@H]2[C@H](O)[C@@]34[C@H]5CC(C(C)(C)C)[C@]36[C@H](OC(=O)[C@H]6O)O[C@]4(C(=O)O5)[C@@]12O (stereo not given in full),0%,.,.,.,.
Cn1nnc(-c2ccc(OCc3ccccc3F)cc2)n1,-2%,-9,0%,?,42%
O=C(CSc1nnc(NC(=O)c2ccccc2F)s1)NCC1CCCO1 (stereo not given),0%,-9,-1%,13µM*,3%
Cc1ccc(NC(=O)C(=O)NNC(=O)c2cccs2)cc1,-6%,-16,1%,37%,-3%
CCOC(=O)C1CCN(C(=O)Nc2ccc(OC(F)(F)F)cc2)CC1,3%,-2,-6%,13µM*,11%
Cc1ccc(NC(=O)Nc2ccc3c(c2)OCO3)c(Br)c1,-4%,30,1%,1.8µM*,-3%
CC(C)C(=O)Nc1ccc(C(=O)c2ccccc2)cc1,-9%,-3,-7%,11µM*,3%
CCOC(=O)c1cnc(-c2ccccc2)nc1N,-8%,-3,-7%,4µM*,3%
CCOc1ccc(C=C2SC(=O)N(CCN)C2=O)cc1,-5%,.,.,.,.
C=C1C=C(C(F)F)n2ncc(C(=O)NCc3ccc(Cl)cc3Cl)c2N1,.,.,.,4%,.
O=C[C@@H]1CCCN1C(=O)[C@@H]1CCCN1C(=O)OCc1ccccc1,-10%,.,.,.,.
CCCN1CNc2c(c(=O)[nH]c(=S)n2CCc2ccc(C)cc2C)C1,.,.,.,6%,.
O=C(CSc1cn(Cc2ccccc2)c2ccccc12)Nc1nccs1,-12%,-13,0%,11µM*,-16%
Cc1sc(NC(=O)C2CCCCC2)c(C#N)c1-c1ccccc1,?,-7,-8%,7.1µM*,-3%
N[C@](CC1c2ccccc2Oc2ccccc21)(C(=O)O)[C@H]1C[C@@H]1C(=O)O,21%,.,.,.,.
CCc1nnc(NC(=O)/C=C/c2ccco2)s1,2%,-16,2%,4µM*,3%
Cn1cccc1C(=O)OCC(=O)Nc1ccc2c(c1)OCCO2,.,2,-2%,2µM*,0%
Cc1cccc(NC(=O)c2cc(-c3cc(C)ccc3O)n[nH]2)c1,6%,3,-1%,1.6µM*,-1%
CC1CCN(C(=S)NCCc2ccccc2)CC1,-12%,-15,-4%,7.1µM*,-1%
CC[C@H](C)[C@H](NC(=O)CNC(=O)[C@H](CCCNC(=N)N)NC(=O)[C@H](CO)NC(=O)[C@H](C)NC(=O)[C@H](Cc1ccc(O)cc1)NC(=O)[C@H](Cc1c[nH]c2ccccc12)NC(=O)[C@H](C)NC(=O)[C@@H]1CCCN1C(=O)[C@H](CC(N)=O)NC(=O)[C@@H](NC(=O)[C@H](CC(=O)O)NC(=O)[C@@H]1CCCN1C(=O)[C@@H](N)[C@@H](C)O)[C@@H](C)CC)C(=O)N[C@@H](CCCNC(=N)N)C(=O)N1CCC[C@H]1C(=O)N[C@H](C(=O)NCC(=O)N[C@@H](CCCNC(=N)N)C(=O)N[C@@H](Cc1ccccc1)C(N)=O)C(C)C,-1%,.,.,.,.
CCOC(=O)N1CCN(C(=O)CCc2ccccc2)CC1,2%,-128*,-7%,0%,1%
O=C1c2ccccc2C(=O)C1c1ccccn1,-6%,-4,0%,2.5µM*,-3%
Cc1cccc(Nc2nc3ccccc3s2)c1C,?,-10,-1%,?,-8%
COC(=O)NC(CC(C)=O)c1cccs1 (stereo not given),-7%[15.3 µM],.,.,.,.
Cc1ccc(C(=O)Nc2nccs2)s1,2%,3,-4%,11µM*,-2%
CC(=O)Nc1ccc(C(=O)OCc2ccccc2Br)cc1,?,4,-4%,62%,-9%
